In the library only some 22% were active in any assay of this set; here they are far more common.
F-actin modifier = alters cytoskeleton assembly in HUVEC cells. HUVEC TNFa F-actin phalloidin imaging, high content. inhibition, % at 2 µM. 0.18% of 91,000 active;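 active = inhibition above the batch mean plus 3 SD and confirmed as a hit by visual image inspection, cut at about 30% in these data, passing the limit was not always enough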
CYP2C9 activ = increases human cytochrome P450 2C9 activity. 1.4% of 96,000 active. activation factor at 5 µM. recombinant CYP2C9, luciferin-H conversion, luminescence; active compounds read high; factor 1 = untreated enzyme, 0 = blocked. P11712;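 active = activation factor of 2 or more for CYP2C9 at a 5 µM dose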;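 note: 0 = sulfaphenazole-blocked wells and 1 = vehicle-only wells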
Target sequence (P11712 whole entry, looked up): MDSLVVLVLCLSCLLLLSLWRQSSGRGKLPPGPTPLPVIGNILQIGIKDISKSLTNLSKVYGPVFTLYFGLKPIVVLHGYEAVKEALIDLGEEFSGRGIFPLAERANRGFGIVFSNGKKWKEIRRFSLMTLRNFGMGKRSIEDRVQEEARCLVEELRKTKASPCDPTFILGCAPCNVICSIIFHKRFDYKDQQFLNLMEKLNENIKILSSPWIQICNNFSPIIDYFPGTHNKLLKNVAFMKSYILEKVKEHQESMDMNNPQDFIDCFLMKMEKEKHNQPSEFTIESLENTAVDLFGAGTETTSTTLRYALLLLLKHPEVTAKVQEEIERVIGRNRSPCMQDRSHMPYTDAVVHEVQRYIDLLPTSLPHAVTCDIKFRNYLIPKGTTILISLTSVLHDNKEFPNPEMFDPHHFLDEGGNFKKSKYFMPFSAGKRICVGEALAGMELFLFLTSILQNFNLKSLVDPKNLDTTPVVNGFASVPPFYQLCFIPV
CYP2C19 act = activators of human cytochrome P450 2C19; activation factor at 5 µM; 96,000 tested, under 10 active; recombinant CYP2C19, luciferin-H EGE luminescence; active compounds read high; 0 = fully inhibited enzyme, 1 = untreated enzyme; AID 1025;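 active = activation factor of at least 2 at 5 µM in the primary screen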;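 note: 0 = wells with 2.5 mM tranylcypromine and 1 = vehicle-only wells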
E-sel TNF inh = blocks E-selectin expression induced by TNF alpha; 0.71% of 120,000 active; inhibition, % at 2 µM; HUVEC TNFa-induced E-selectin immunofluorescence, high content; AID 1246;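 active = inhibition above the batch mean plus 3 SD, and confirmed as a hit on visual image review, cut at about 43% in these data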;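 note: 0% = TNF-stimulated DMSO wells and 100% = unstimulated control wells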
CYP2C9 inh = inhibitors of human CYP2C9 | inhibition, % at 5 µM | 20% of 96,000 active | P11712 | AID 777 | CYP2C9 Supersomes, luciferin-H conversion, luminescence;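 active = blocking of liver enzyme CYP2C9 beyond about 50% at 5 µM, limit read from the data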
CYP2C19 inhib = blocks human cytochrome P450 2C19; P33261; CYP2C19 Supersomes, luciferin-H EGE luminescence, 30 min; inhibition, % at 5 µM; 21% of 96,000 active;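 active = CYP2C19 inhibition above a set limit at 5 µM in the primary screen, cut at about 50% in these data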;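 note: plate controls were negative control wells for no effect and 2.5 mM tranylcypromine positive control for full effect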
Numbers without * were called inactive; . = no result given.

SMILES	F-actin modifier	CYP2C9 activ	CYP2C19 act	E-sel TNF inh	CYP2C9 inh	CYP2C19 inhib
Cc1cc(NC(=O)CSc2ccc3c(c2)OCCO3)no1	4	0.6	0.4	54	40	57*
O=C(O)COc1ccccc1C1C2C(=O)N(c3ccc(F)cc3)C(=O)C2ON1c1ccccc1 (stereo not given)	.	0.5	0.6	-2	54*	38
CCn1c(SCC(=O)NC(C)(C)C)nnc1-c1ccccn1	14	0.8	0.3	-4	23	73*
Cc1[nH]c(=O)[nH]c(=O)c1S(=O)(=O)N1CCC(C(=O)N2CCN(Cc3ccccc3)CC2)CC1	-1	0.9	1	9	5	0
COc1ccc(NC(=O)Nc2nnc(CC(=O)NCc3ccccc3)s2)cc1	.	.	.	3	.	.
O=C1CCC([N+](=O)[O-])C(c2ccccc2Cl)N1 (stereo not given)	-8	1.1	1	8	-8	0
O=C(CCCc1nc(-c2ccccc2Cl)no1)NCc1cccnc1	.	1	0.4	-20	1	61*
O=C(COC(=O)c1sc2ccccc2c1Cl)NC1CCCCC1	.	.	.	14	.	.
CNC(=O)CSc1nnc(-c2ccncc2)n1Cc1ccccc1	2	0.9	0.8	.	13	17
Cc1ccc(SCCNS(=O)(=O)c2ccc(F)cc2)cc1	7	0.1	0	-7	88*	96*
COc1cc(C(=O)OCC(=O)c2cc(C)n(C)c2C)cc(OC)c1OC	13	2.5*	0.4	30	-148	58*
Cc1cccc(N(CC(=O)NC2CCCC2)C(=O)CCCC(=O)Nc2ccccn2)c1	20	0.4	0.2	-16	62*	78*
Cc1cc(C)cc(COn2ccnc2)c1	-21	0.5	0.3	-6	46	69*
CCCCOP(=O)(OCCCC)C(O)c1ccc(Br)cc1 (stereo not given)	.	.	.	-5	.	.
Cc1cccc(NC(=O)C2(C)CC3c4ccccc4C2c2ccccc23)c1 (stereo not given)	0	0.9	1	-42	14	-2
Cc1cccc(NC(=S)NCc2ccc(F)cc2)c1	.	.	.	-8	.	.
CCOc1ccccc1N1CCN(S(=O)(=O)c2ccc3c4c(cccc24)C(=O)N3)CC1	24	0.3	0.1	-7	73*	91*
Cc1ccc(-c2nnc3n2N=C(c2ccccc2)CS3)cc1	.	1.1	1.2	-14	-5	-15
CC(=O)c1cccc(NC(=O)COc2nsnc2N2CCOCC2)c1	29	0.6	0.5	-5	41	50
NC(=O)[C@@H]1CCCNc2c(I)cc([N+](=O)[O-])cc2C(=O)N[C@@H](Cc2ccccc2)C(=O)N[C@@H](Cc2cnc[nH]2)C(=O)N1	.	.	.	18	.	.
CCC(C)(C)C1CCC2(CC1)NC(=O)N(CC(=O)Nc1nc(-c3ccc(C)cc3)cs1)C2=O (stereo not given)	-13	0.6	1.1	.	40	-8
COc1cc(C2N(c3ccc(Cl)c(Cl)c3)C(=O)C3CCCN32)cc(OC)c1OC (stereo not given)	0	1	0.8	.	-2	22
CCOc1ccc(NC(=O)c2nnn(CC(=O)Nc3ccccc3OCC)c2N)cc1	-33	0.8	0.9	.	22	13
COc1ccc(C2SCCN2S(=O)(=O)c2ccc(F)cc2)cc1OC (stereo not given)	17	1.8	0.4	-26	-82	56*
CC(=O)c1c(C)nc(-c2ccc(Cl)cc2)nc1N=CN(C)C	.	0.5	0.6	.	51*	37
SMILES	F-actin modifier	CYP2C9 activ	CYP2C19 act	E-sel TNF inh	CYP2C9 inh	CYP2C19 inhib
Cc1c(OCc2ccccc2)c(=O)ccn1Cc1ccc(F)cc1	.	.	.	-32	.	.
CC(=O)Nc1ccc(S(=O)(=O)NCCNC(=O)c2ccccc2F)cc1	9	0.9	1.1	41	10	-10
FC(F)(F)c1cccc(NC(=S)NCc2ccccc2)c1	12	1.9	0.4	-42	-88	63*
O=C(O)c1cnc(-c2ccccc2)nc1Sc1ccccc1Cl	-8	0.8	1.1	-24	17	-8
CCOC(=O)c1ccc(CSc2nnc(C)n2N)o1	7	0.8	1.2	14	20	-22
CCC(C(=O)N1CCc2ccccc2C1)n1nc(C)n2c(cc3occc32)c1=O (stereo not given)	.	0.3	0.3	.	69*	68*
CCn1nc(C(=O)OCC(=O)c2cc(C)n(Cc3cccs3)c2C)c2ccccc2c1=O	-26	0.6	0.2	16	40	80*
Cc1ccc(C)c(NS(=O)(=O)c2ccc(OCC(=O)NCc3ccco3)cc2)c1	-9	1	1	4	2	-5
CC(C)OCCCn1c(=NC(=O)c2ccncc2)c(C#N)cc2c(=O)n3ccccc3nc21	-14	0.3	0.2	.	74*	80*
Cc1cccc(NC(=S)N/C(=N/S(=O)(=O)c2ccccc2)c2ccccc2)c1	0	0.5	0.9	-15	46	14
CCOC(=O)CN(C(=O)CSc1nnc2c(n1)[nH]c1ccccc12)c1ccccc1	-10	0.6	0.2	.	45	81*
COc1ccc(C2CC(=O)c3cnc(NC(=O)c4cc(OC)cc(OC)c4)nc3C2)cc1 (stereo not given)	-11	0.3	0.2	-5	69*	83*
CC(C)c1ccc(C2=C(O)c3ccccc3C(=O)C2=O)cc1	.	.	.	19	.	.
O=S(=O)(NCc1ccncc1)c1ccccc1	.	0.7	0.1	-26	33	91*
O=C(c1ccc(Cn2cc(Br)cn2)o1)N1N=C(C(F)F)CC1(O)C(F)F (stereo not given)	5	0.1	0.3	0	93*	74*
COc1cc(C(C)=O)ccc1OCC(=O)NCC1(N2CCCCC2)CCCCC1	.	.	.	1	.	.
O=C(c1ccco1)n1nc(-c2ccccc2)nc1NCc1ccco1	-1	1.1	1	25	-9	-4
O=C(CSc1nccc2ccccc12)N1CCN(c2ccccn2)CC1	6	1.5	0.3	9	-46	66*
COc1ccc(NC(=O)COc2ccc(C)cc2)c([N+](=O)[O-])c1	.	.	.	-6	.	.
O=C(O)Cc1ccc(C(=O)c2ccccc2F)s1	.	1	0.5	-3	-5	50*
CCCSc1nnc(Sc2nnnn2-c2ccccc2)s1	22	1.1	0.7	13	-5	26
Cc1cccc(OCCCSc2nc3ccc(C)cc3[nH]2)c1	-11	0.2	0.1	0	78*	86*
N#Cc1c(N)c(C(=O)c2ccccc2)n2c1CCCC2	2	1.1	0.3	7	-6	66*
CN(c1ccccc1)S(=O)(=O)c1cccc(NC(=O)Cn2cnc3ccccc3c2=O)c1	-2	0.1	0.4	18	94*	62*
O=c1c2ccccc2oc2nc(-c3ccco3)n(CCc3ccccc3)c(=O)c12	.	1	1	.	4	4
Clc1cccc(-c2cc3nc4c(c(N5CCN(c6cnccn6)CC5)n3n2)CCCC4)c1	-2	.	.	-10	.	.
Cc1ccc(N(CC(=O)Nc2ccc3c(c2)OCCO3)S(=O)(=O)c2c(C)noc2C)cc1	-9	0.8	1	.	24	-4
Cc1cc(C)c(S(=O)(=O)N2CCC(C(=O)NCc3ccco3)CC2)c(C)c1	24	2.8*	0.8	-28	-179	21
Cc1c(Cl)cccc1NC(=O)COC(=O)CCc1nc2ccccc2n1-c1ccccc1	.	.	.	16	.	.

Bioassay records: PubChem, several laboratories
